Reference: PubChem BioAssay AID652057 (Broad Institute, 2013)
Hit rate of the full screen: of about 1,400 compounds, about 1,000 (71%) were called active. How the calls were made is not given here. The set was probably picked from earlier hits. These entries were drawn from the full list. Measured potencies and affinities stand elsewhere.

Experiment: inhibitors of HIV Env-driven cell fusion, dose response, cherry-pick (AID 652057)
Settings: HeLa-JRFL Env/CEM21 cell fusion, luciferase; series mostly up to 35 µM; activity change, negative = inhibition: at the top concentration

Activity change, negative = inhibition, inactive:
C=CC[n+]1c(-c2ccc(C)cc2)csc1NNC(=O)Nc1ccccc1 -18.4% [at 16 µM]
NC(=S)c1ccc(OCCCc2ccccc2)cc1 19.6%
O=C1c2cccc(OCc3ccc(F)cc3)c2CCN1Cc1ccccc1 -36.6%
O=C(C[C@H]1C[C@@H]2c3cc(NC(=O)C4CCC4)ccc3O[C@@H]2[C@@H](CO)O1)NCc1ccc2c(c1)OCO2 24.8%
C=CCOc1c(Br)cc(CNc2ccc(NC(=O)C(C)C)c(OC)c2)cc1OC 15.3%
CC1(C)N=C(N)N=C(N)N1CCCCc1ccccc1 -26.4%
COc1cc(-c2c(-c3cc(OC)c(OC)c(OC)c3)noc2C)ccc1F 54.8%
O=C(CNC(=O)c1cccc(-n2cccc2)c1)Nc1ccccc1Br 5.83%
COc1ccccc1S(=O)(=O)Nc1ccc2c(c1)C(=O)N(C)C[C@@H](OC)[C@@H](C)CN[C@@H](C)CO2 11.4%
CCCNC(=O)C[C@H]1C[C@H]2c3cc(NC(=O)CN(C)C)ccc3O[C@H]2[C@@H](CO)O1 15.8%
COc1ccc(NC(=O)c2ccc(Cl)c(S(=O)(=O)N3CCc4ccccc4C3)c2)cn1 -27.9%
O=C(Nc1ccc(F)cc1)Nc1ccc2c(c1)[C@@H]1C[C@H](CC(=O)N3CCCCC3)O[C@@H](CO)[C@@H]1O2 -5.66%
COc1ccccc1Oc1ccc(S(=O)(=O)NCc2ccccn2)cc1 -14.1%
O=C(Nc1ccc(Oc2ccccc2)cc1)c1csc([C@H]2C[C@H](O)[C@@H](CO)O2)n1 -10.4%
COc1ccc(OC)c(-c2cc(C(=O)Nc3c(C)nn(Cc4ccc(Cl)cc4)c3C)no2)c1 -26%
CCCCS(=O)(=O)N1CCN(C(=O)C(=O)c2cccc(C(F)(F)F)c2)CC1 10.8%
CCS(=O)(=O)Nc1ccc2c(c1)C(=O)N(C)C[C@H](OC)[C@@H](C)CN(C(=O)C1CCC1)[C@H](C)CO2 12.2%
CN(C)Cc1cn(CC[C@@H]2CC[C@H](N)[C@H](CO)O2)nn1 24.1%
Nc1nonc1C(=O)NCCNCc1cc(Br)ccc1OCc1ccccc1F -12.6%
CN1CCN(C(=O)C[C@H]2C[C@@H]3c4cc(NS(C)(=O)=O)ccc4O[C@@H]3[C@H](CO)O2)CC1 9.51%
O=C(Nc1ccc(C(=O)OC2CCCCC2)cc1)c1ccncc1 13.6%
CCCCOc1ccc(S(=O)(=O)Nc2cccnc2)cc1 6.53%
C[C@H](CO)N1C[C@H](C)[C@@H](CN(C)C(=O)Nc2cccc3ccccc23)OCCCC[C@H](C)Oc2ccc(N(C)C)cc2C1=O -30.6%
C[C@H]1CN([C@@H](C)CO)C(=O)c2cccc(NC(=O)c3ccncc3)c2O[C@@H]1CN(C)C(=O)Nc1cccc2ccccc12 0.94%
O=C(C[C@@H]1C[C@H]2c3cc(NC(=O)Nc4ccccc4)ccc3O[C@H]2[C@H](CO)O1)NCc1cccnc1 -1.52%
O=C(NCc1cccnc1)c1c[nH]c2cc3c(cc2c1=O)OCCO3 47.4%
COc1cc(CSc2nnnn2-c2ccc(C)cc2)cc(OC)c1OC -1.13%
c1ccc2c(c1)ncn2CCCCOc1ccc2c(c1)CCC2 1.92% [at 16 µM]
Cc1ccc(Cn2ncc3c(N4CCN(Cc5ccc(Cl)cc5)CC4)ncnc32)cc1 -11.6%
COc1ccc(C)cc1NC(=O)CCNS(=O)(=O)c1ccc2c(c1)CC(C)N2C(C)=O (stereo unspecified) -12.8%
CCOC(=O)C1CCN(C(=O)c2ccc3c(c2)C(=O)N(c2ccccc2C)C3=O)CC1 35.1%
COc1ccc(OCC(=O)Nc2ccccc2N2CCCCC2)cc1 39.9%
OCC[C@@H]1C[C@@H](O)[C@H](O)[C@]2(OCc3ccccc32)O1 -4.52%
c1ccc2c(c1)CCN(c1ncnc3c1[nH]c1ccccc13)C2 2.06%
Cc1ccc(Cn2ncc3c(N4CCN(c5ccc(C)cc5)CC4)ncnc32)cc1 35%
CC(=O)c1ccc(S(=O)(=O)N2CCN(c3nc4c(C)c(C)ccc4cc3C#N)CC2)cc1 -11.1%
O=C(C[C@H]1C[C@@H]2c3cc(NC(=O)C4CCC4)ccc3O[C@@H]2[C@@H](CO)O1)NCC(F)(F)F 9.8%
CC(=O)C1=C(C)NC(=S)NC1c1ccccc1 (stereo unspecified) 13.6%
CCOC(=O)C1CCCN(Cc2nc(N)nc(Nc3ccc(OC)cc3)n2)C1 (stereo unspecified) -0.574%
COC(=O)[C@@]1(Cc2ccc(F)cc2)[C@H]2c3cc(C(=O)N(C)C)n(CCO)c3C[C@H]2CN1C(=O)c1ccccc1 13.3%
N#CCSc1nnc(-c2sc3ccccc3c2Cl)o1 -11.7%
CO[C@H]1CN(C)C(=O)c2cc(NS(=O)(=O)c3ccc(Cl)cc3)ccc2OC[C@@H](C)N(C)C[C@@H]1C 19.1%
CO[C@H]1CN(C)C(=O)c2cc(NC(C)=O)ccc2OC[C@@H](C)N(Cc2nccs2)C[C@H]1C 20.8%
CCNC(=O)C[C@@H]1CC[C@@H]2[C@H](COC[C@@H](O)CN2C(=O)c2ccccn2)O1 -7.64%
CCCNC(=O)C[C@H]1C[C@H]2c3cc(NC(=O)Cc4ccncc4)ccc3O[C@H]2[C@H](CO)O1 0.858%
CCCNC(=O)C[C@@H]1C[C@@H]2c3cc(NC(=O)Cc4ccncc4)ccc3O[C@@H]2[C@H](CO)O1 5.24%
CN(C)C(=O)C[C@@H]1C[C@H]2c3cc(NS(=O)(=O)c4ccc(F)cc4)ccc3O[C@H]2[C@H](CO)O1 37.5%
CN(C)C(=O)C[C@H]1C[C@@H]2c3cc(NS(=O)(=O)c4ccc(F)cc4)ccc3O[C@@H]2[C@@H](CO)O1 14.9%
CS(=O)(=O)Nc1ccc2c(c1)[C@H]1C[C@@H](CC(=O)NCCN3CCCCC3)O[C@@H](CO)[C@H]1O2 18.3%
CS(=O)(=O)Nc1ccc2c(c1)[C@H]1C[C@H](CC(=O)NCc3ccc(-c4ccccc4)cc3)O[C@H](CO)[C@H]1O2 -12.4%
COCCNC(=O)C[C@@H]1C[C@H]2c3cc(N(C)C)ccc3O[C@H]2[C@@H](CO)O1 14.4% [at 16 µM]
O=C(C[C@@H]1C[C@@H]2c3cc(NC(=O)c4ccc5c(c4)OCO5)ccc3O[C@@H]2[C@@H](CO)O1)NCc1ccc(Oc2ccccc2)cc1 -9.82% [at 30 µM]
O=C(C[C@H]1C[C@@H]2c3cc(NC(=O)C4CCOCC4)ccc3O[C@@H]2[C@H](CO)O1)NCc1ccccc1 -0.474%
O=C(C[C@@H]1C[C@H]2c3cc(NC(=O)C4CCOCC4)ccc3O[C@H]2[C@@H](CO)O1)NCc1ccccc1 6.66%
COC(=O)C[C@@H]1C[C@H]2c3cc(NS(=O)(=O)c4cccc(OC)c4)ccc3O[C@H]2[C@@H](CO)O1 53.6%
CS(=O)(=O)Nc1ccc2c(c1)[C@H]1C[C@H](CC(=O)N3CCc4ccccc4C3)O[C@H](CO)[C@H]1O2 4.05%
CS(=O)(=O)Nc1ccc2c(c1)[C@@H]1C[C@@H](CC(=O)N3CCc4ccccc4C3)O[C@H](CO)[C@@H]1O2 16.9%
O=C(C[C@@H]1C[C@@H]2c3cc(NC(=O)C4CCC4)ccc3O[C@@H]2[C@@H](CO)O1)NCc1ccc2c(c1)OCO2 -14.9%
O=C(C[C@@H]1C[C@H]2c3cc(NC(=O)Nc4ccc(F)cc4)ccc3O[C@H]2[C@H](CO)O1)NCC1CC1 38.6%
O=C(C[C@@H]1C[C@@H]2c3cc(NC(=O)Nc4ccccc4)ccc3O[C@@H]2[C@@H](CO)O1)NCc1ccccc1 12.8% [at 30 µM]
O=C(C[C@H]1C[C@@H]2c3cc(NC(=O)Nc4ccc(F)cc4)ccc3O[C@@H]2[C@@H](CO)O1)NCC1CC1 -7.22%
O=C(C[C@@H]1C[C@@H]2c3cc(NS(=O)(=O)c4ccc(F)cc4)ccc3O[C@@H]2[C@H](CO)O1)NCc1ccccc1F -1.08%
CN(C)C(=O)C[C@@H]1C[C@@H]2c3cc(NS(=O)(=O)c4ccc(F)cc4)ccc3O[C@@H]2[C@@H](CO)O1 28%
O=C(C[C@H]1C[C@H]2c3cc(NS(=O)(=O)c4ccc(F)cc4)ccc3O[C@H]2[C@@H](CO)O1)NCc1ccccc1F 27.6%
Cc1cc(C(=O)N2CCC(C(=O)O)CC2)c(C(F)(F)F)o1 -13.1%
CCN(CC)S(=O)(=O)c1cccc(NC(=O)c2ccc(-n3nc(C)cc3C)cc2)c1 -21.6%
CCc1nnc(NC(=O)[C@@H](NC(=O)c2cccc(S(=O)(=O)N(CC)CC)c2)C(C)C)s1 -4.25%
O=C(Nc1cccc(C(F)(F)F)c1)c1ccc(Cn2cc(Br)cn2)o1 -20.7%
Cc1cc(Nc2cccc(C(F)(F)F)c2)cc(=O)n1-c1cccc(C(F)(F)F)c1 -4.17%
O=C(C[C@H]1C[C@H]2c3cc(NC(=O)C4CCC4)ccc3O[C@H]2[C@@H](CO)O1)NCc1ccc2c(c1)OCO2 7.29% [at 30 µM]
CN(C)CCCNC(=O)[C@H]1[C@H](CO)[C@H]2Cn3c(ccc(C4=CCCC4)c3=O)[C@H]2N1CCC(F)(F)F 23.1%
O=C(NCc1cccc(F)c1)[C@@H]1[C@@H](CO)[C@@H]2Cn3c(ccc(-c4cccnc4)c3=O)[C@H]1N2CC1CC1 5.3%
Cc1cc(C)c(CN2CCN(C(=O)Cn3ccc(NC(=O)OCc4ccccc4)nc3=O)CC2)c(C)c1 -21.1%
CCCNC(=O)C[C@@H]1C[C@@H]2c3cc(NC(=O)CN(C)C)ccc3O[C@@H]2[C@H](CO)O1 1.88%
C[C@H](CO)N1C[C@H](C)[C@H](CN(C)C(=O)Nc2ccccc2)Oc2c(NS(=O)(=O)c3ccc(F)cc3)cccc2C1=O 77.5% [at 8 µM]
Cc1nn(C)c(C)c1CN(C)S(=O)(=O)c1ccc2ccccc2c1 -19.4%
O=C(C[C@H]1C[C@H]2c3cc(NC(=O)NC4CCCC4)ccc3O[C@H]2[C@@H](CO)O1)NC1CCCCC1 4.98% [at 30 µM]
COc1ccccc1S(=O)(=O)n1cc(Cc2ccccc2)c(N)n1 0.466%
O=C(NCC[C@@H]1CC[C@@H](NS(=O)(=O)c2ccccc2F)[C@@H](CO)O1)c1ccc(F)cc1 23.2%
COc1ccc(S(=O)(=O)N[C@@H]2CC[C@@H](CC(=O)NCCc3ccncc3)O[C@@H]2CO)cc1 -7.73%
CC1CN(S(=O)(=O)c2cc(C(=O)NCCC3=CCCCC3)ccc2Cl)CC(C)O1 (stereo unspecified) -19.3% [at 16 µM]
